Assay outcomes as filed in PubChem.
AmpC no deterg = AmpC beta-lactamase inhibition without detergent; AmpC nitrocefin hydrolysis, absorbance 480 nm, 0.0001% Triton; 330,000 compounds, 0.52% hits; Potency, µM (doses to about 57.1 µM), without a hit: at the top dose activity change, negative = inhibition, actives largely listed as inhibitors; AID 485341;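 note: potency is the fitted concentration of half-maximal effect; plate controls were no compound for no effect and no enzyme for full effect; nearly all actives have a fitted effect of over 20% in size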
Target sequence (P00811 whole entry, looked up): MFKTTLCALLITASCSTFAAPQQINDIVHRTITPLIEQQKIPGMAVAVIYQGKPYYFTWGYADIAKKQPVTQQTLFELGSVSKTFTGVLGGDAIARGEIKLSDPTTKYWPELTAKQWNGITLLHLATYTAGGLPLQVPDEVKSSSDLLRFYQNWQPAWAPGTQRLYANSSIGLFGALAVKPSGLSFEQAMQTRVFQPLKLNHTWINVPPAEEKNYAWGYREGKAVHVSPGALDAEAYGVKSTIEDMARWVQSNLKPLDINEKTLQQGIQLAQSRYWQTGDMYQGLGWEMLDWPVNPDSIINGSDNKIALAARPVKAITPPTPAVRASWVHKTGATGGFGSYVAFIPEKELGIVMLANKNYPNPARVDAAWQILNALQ
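AmpC (5.3 nM in the dispensed reagent) in 20 mM phosphate pH 7.0 with 0.01% (detergent screen) or 0.0001% Triton X-100 was preincubated with compounds for 15 min at room temperature. Nitrocefin was then added from an 800 uM solution, and hydrolysis was followed at 480 nm.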
AmpC detergent = blocks E. coli AmpC beta-lactamase in detergent assay; P00811; AmpC hydrolysis of nitrocefin, absorbance 480 nm, 0.01% Triton; Potency, µM (top dose mostly 114 µM), for inactives: top-dose activity change, negative = inhibition, actives largely listed as inhibitors; 370,000 compounds, 0.041% hits; AID 485294;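 note: potency is the fitted concentration of half-maximal effect; 0% = no-compound wells and -100% = no-enzyme wells; nearly all actives have a fitted effect of over 25% in size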
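20 mM phosphate pH 7.0 + 0.01% (detergent screen) or 0.0001% Triton X-100; 5.3 nM AmpC reagent; cpd preinc 15 min RT; nitrocefin (800 uM stock) to start; A480 q20 s × 4 min; Activity was normalised to no-enzyme and no-compound control wells.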
FMDV inh = blocks foot and mouth disease virus. FMDV antiviral cell-based qHTS. Potency, µM (titrated, usually from 57.9 µM), for the others: top-dose activity change, negative = inhibition, usual class: inhibitors. 410,000 compounds, 1.2% hits. AID 1159524; calls by dose curve; tested in HEK293T cells; note: read-out not given here; potency is the fitted concentration of half-maximal effect; nearly all actives have a fitted effect of over 45% in size
HCV inh = blocks hepatitis C virus. Huh7.5.1 HCVcc-Cre infection, luciferase reporter, 44 h. Potency, µM (highest dose often 41.8 µM), inactives show at the highest dose activity change, negative = inhibition, hits mostly inhibitors. 340,000 compounds, 3.4% hits. AID 651820; note: potency is the fitted concentration of half-maximal effect
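Reporter virus HCVcc-Cre (~0.5 moi) infects cells exposed to compound; seeding density 1,000 cells/well with 4 h settling beforehand. Luminescence, 15 sec read, taken 44 h post-infection following a 15 min RT substrate incubation.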
HCMV antiviral = blocks human cytomegalovirus replication. HFF cells, HCMV-luciferase reporter, 72 h; active compounds read low. activity change, negative = inhibition, % at 57.5 µM. 410,000 compounds, 4.5% hits; in the data active = activity change below about -60%; inconclusive = no clear call, values can overlap the other calls; inactive = above about -39%
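Human foreskin fibroblasts infected with luciferase-reporter HCMV at MOI 1 PFU/cell, compounds at two doses. Luciferase measured 72 h post infection; normalized to buffer-only basal and Salinomycin (10uM) controls.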
Starred values were filed as active, the others as inactive; ? = inconclusive; · = not tested or not shown; [ ] = remark or other dose. Sampled rows, rich in hits. Any-hit rate of the full collection: about 7.3%. Unless noted, calls come from the whole dose curve; as a rule, active = well fitted curve in the direction sought with a large enough effect; inconclusive = small, poorly fitted or top-dose-only effect, or another doubt; inactive = no such curve, though single readings can be large; an effect the other way counts as inactive or inconclusive. Unless noted, % is set by controls: 0 for no effect and ±100 for the full control effect.

SMILES	AmpC no deterg	AmpC detergent	FMDV inh	HCV inh	HCMV antiviral
COc1cc2c(cc1O)C(Cc1ccc(O)cc1)NCC2 (stereo not drawn)	-23%	0%	-12%	-2%	-11
O=C(Nc1ccc2ccccc2c1)c1ccccc1O	-37%	4%	-61%	?	-99*
Cc1csc(SCC(=O)N(C)C2CCS(=O)(=O)C2)n1 (stereo not drawn)	-9%	?	4%	8%	-4
NNc1nnc2c3cc(F)ccc3n(CCc3ccccc3)c2n1	-27%	3%	-10%	?	-94*
CCC(C)(C)NC(=O)CN(C(=O)CCC(=O)Nc1nccs1)c1cccc(C)c1C	47%	4%	-7%	-7%	1
Cc1ccc(S(=O)(=O)CCc2nc3ccccc3n2CCC#N)cc1	-5%	-5%	-26%	?	-81*
CCOC(=O)c1ccc(NC(=S)N(CCCN2CCCC(C)C2)Cc2ccco2)cc1 (stereo not drawn)	54%	-5%	16%	10µM*	-29
CCOc1ccc(NC(=O)Cn2c(C)cc3ccccc3c2=O)cc1	·	4%	-13%	·	10
CCOc1ccc(-c2nc(SCC(=O)NCCCOC)c(-c3ccccc3)[nH]2)cc1	·	15%	17%	·	1
Cc1cccc(CNC(=O)c2cnn(-c3nccc(-c4cccs4)n3)c2C2CC2)n1	·	·	-8%	·	·
COc1cc(/C=C2/CCc3ccccc3C2=O)cc(OC)c1OC	31%	-9%	?	?	?
S=C(Nc1cccnc1)Nc1cccc2cnccc12	-13%	?	3%	-8%	-36
Cc1cc(=O)oc2c(N)c(O)ccc12	-8%	?	4%	0%	-4
COc1ccc(/C=C\C(=O)CC(O)(c2ccccc2)C(F)(F)F)cc1 (stereo not drawn)	-19%	2%	20µM*	-6%	63
CC(C)CC1C(=O)N(Cc2cn(Cc3ccco3)nn2)CCS(=O)(=O)N1Cc1ccc(-c2cccc(N(C)C)c2)cc1 (stereo not drawn)	·	·	0%	·	-101*
O=S(=O)(c1ccc2ccccc2c1)N1CCN(c2ccc(O)cc2)CC1	10µM*	·	29%	?	-66*
COC(=O)C1CCN(c2nc(CN(C)C3CCOC3)nc3cc(OC)c(OC)cc23)CC1 (stereo not drawn)	·	·	-3%	·	·
CCC(=O)c1ccc(OCC(=O)Nc2cccc(S(=O)(=O)N3CCCCCC3)c2)cc1	-40%	-15%	?	?	-26
CN(Cc1ccccc1O)CC1CCCN(CCc2ccc(Cl)cc2)C1 (stereo not drawn)	16%	-5%	-21%	10µM*	6
CCOc1cc(C(=O)Nc2ccc(C)cc2O)ccc1OCC(=O)N1CCOCC1	-14%	-20%	-9%	?	22
CC(C)c1ccc(S(=O)(=O)c2cn(CC(=O)Nc3ccc(F)cc3)c3ccccc3c2=O)cc1	·	2%	-18%	·	-107*
CC(=O)[O][Hg][c]1ccccc1	·	·	4.5µM*	·	·
CCN(CC)CCNc1ncnc2c1sc1nc(N3CCOCC3)c3c(c12)CCCC3	167%	0%	3%	?	-10
CCOC(=O)c1cnc2cc(-c3ccc(C)cc3)nn2c1C	·	·	48%	·	11
CCNC(=O)CN(c1ccc(C)cc1)S(=O)(=O)c1ccccc1	0%	2%	19%	-10%	-83*
SMILES	AmpC no deterg	AmpC detergent	FMDV inh	HCV inh	HCMV antiviral
O=C(Nc1cccc(Cl)c1)C1C2C=CC3(O2)C1C(=O)N(CCCN1CCCCC1)C3C(=O)NC1CCCCC1 (stereo not drawn)	-35%	?	-11%	3%	?
O=C(c1ccccc1)[C@@H]1[C@@H]2C(=O)N(c3ccc(F)cc3)C(=O)[C@@H]2C2CCCN21 (stereo partly drawn)	-16%	-6%	-16%	13%	-67*
O=C1NC(=Nc2ccccc2)SC1Cc1cccc(Cl)c1Cl (stereo not drawn)	-17%	2%	-12%	1%	-27
Cc1cc(N2CCN(C(=O)c3ccco3)CC2)n2nc(-c3cccc(Cl)c3)cc2n1	-3%	?	?	10µM*	-101*
CCOc1ccc(S(=O)(=O)N2CCCCC2)cc1NC(=O)CN1C(=O)NC(C)(c2ccccc2)C1=O (stereo not drawn)	5%	-16%	-8%	?	?
CN(CC(=O)NNC(=O)CNC(=O)c1cccs1)S(=O)(=O)c1ccc(Cl)cc1	-4%	?	10%	9%	-8
O=C1NC(Cc2ccc(O)cc2)c2nc3cc(Cl)ccc3c(=O)n2-c2cc3ccccc3cc21 (stereo not drawn)	·	·	?	·	-100*
CCn1c(N2CCN(Cc3ccc([N+](=O)[O-])cc3)CC2)nc2ccccc21	107%	-1%	?	-9%	-6
COc1ccc(N2C(=O)[C@@H]3C[C@H]2CN3Cc2cccn2-c2ccc(Cl)cn2)c(C)c1	·	·	0%	·	·
Cc1ccc(NC(=O)COc2ccccc2C#N)cc1S(=O)(=O)N1CCCCCC1	-32%	-11%	?	10µM*	-40
Cc1c(C(=O)NCc2ccccc2Cl)sc2ncnc(NCC3CCCO3)c12 (stereo not drawn)	·	·	-1%	·	·
COc1ccc(C(C#N)(CCC#N)CCC#N)cc1OC	-24%	6%	-1%	6%	64
CC1CN(C(=O)COC(=O)c2cc(=O)c3ccccc3o2)CC(C)O1 (stereo not drawn)	-8%	?	14%	9%	-11
COc1cccc(C(C(=O)NC2CCCCC2)N(CCN2CCOCC2)C(=O)C2COc3ccccc3O2)c1 (stereo not drawn)	48%	-5%	4%	5%	2
O=c1cc(CN2CCN(c3ccc(F)cc3)CC2)c2cc3c(cc2o1)CCCC3	-1%	-8%	-12%	16%	-62*
COc1cccc(NC(=O)N[C@@H](Cc2ccccc2)C(=O)O)c1	2.2µM*	3%	-24%	11%	-35
Oc1ccc(C=NNc2nc3ccccc3s2)c(O)c1	·	·	13%	?	-63*
COc1ccc(C)cc1N=Nc1ccc(O)c2ncccc12	-10%	9%	-23%	?	-100*
Nc1c(Cl)cc(-c2cn(CCC(=O)O)c(-c3ccc(Cl)nc3)n2)cc1Cl	-19%	0%	-12%	42%	-6
CN1Cc2sc(NC(=S)NC(=O)c3ccccc3)c(C#N)c2CC1(C)C	-2%	3%	?	?	-76*
COc1cc(NC(=O)CCS(=O)(=O)c2nc(-c3cccs3)cc(C(F)(F)F)n2)cc(OC)c1OC	-19%	-10%	25µM*	·	-98*
CCCCCN=c1ccn(Cc2ccccc2)c2ccccc12	·	·	40µM*	·	·
Cc1cc(Cl)ccc1OCC(=O)Nc1nc(-c2cccs2)cs1	18µM*	1%	-22%	-29%	-17
Cc1ccc(S(=O)(=O)NCCC(=O)Nc2nnc(C3CC3)s2)cc1C	-26%	?	-5%	1%	34
COc1ccc(NC(=O)CCS(=O)(=O)c2nc(-c3cccs3)cc(C(F)(F)F)n2)cc1OC	·	5%	22µM*	·	-101*
